Data taken from PubChem BioAssay (NCATS).
Inconclusive results are not listed. A call without a number means that no potency is given here. Unmarked numbers belong to inactive results. Active and inactive are the calls of the source. Calls come from the whole dose curve; as a rule, active = well fitted cell-killing curve with a large enough effect; inconclusive = small, poorly fitted or top-dose-only effect, or effect the other way; inactive = no such curve, though single readings can be large or run the other way.

Key:
[1] = Viability qHTS for spleen associated tyrosine kinase inhibitor (SYKi) naive MV4-11 cells (AID 1963823); conditions: MV4-11 AML viability, CellTiter-Glo luminescence, 72 h; series mostly up to 45 µM; note: nearly all actives have a fitted effect of over 40% in size
In short: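 In this viability screen, compounds acted on SYK inhibitor naive MV4-11 cells for three days (72 hr, 37 C). Remaining viable cells were measured by CellTiter-Glo luminescence following a 10 min room-temperature development.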

[2] = Viability qHTS for spleen associated tyrosine kinase inhibitor (SYKi) drug resistant MV4-11 cells (AID 1963824); conditions: SYKi-resistant MV4-11 viability, CellTiter-Glo, 72 h; series mostly up to 45 µM; note: nearly all actives have a fitted effect of over 35% in size
In short: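 SYK inhibitor-resistant MV4-11 AML cells, 500 per well, added to predispensed compounds and incubated 72 hr at 37 C, 5% CO2. Viability measured by CellTiter-Glo luminescence after 10 min at room temperature.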
Potency is the fitted concentration of half-maximal effect.

SMILES | viability (% of control) [1] | viability, % of control [2] | Potency [1] | Potency [2]
CC1(C)CC[C@]2(C(=O)O[C@@H]3O[C@H](CO)[C@@H](O)[C@H](O)[C@H]3O)CC[C@]3(C)C(=CCC4[C@@]5(C)CC[C@H](OC6OC(C(=O)O)C(OC7OC(CO)C(O)C(O)C7O)C(O)C6O)C(C)(C)C5CC[C@]43C)C2C1 (some centres not stated) | 86.6% [at 9.25 µM] | 91.6% [at 9.25 µM] |  | 
Cc1ccc(C(=O)/C=C/c2ccccc2)s1 |  |  | 8.2 µM (active) | 7.31 µM (active)
O=C(/C=C/c1ccc(O)cc1)O[C@H]1[C@@H]2C=CO[C@@H](O[C@@H]3O[C@H](CO)[C@@H](O)[C@H](O)[C@H]3O)[C@@H]2[C@@]2(CO)O[C@@H]12 |  |  | inactive | inactive
CCC[C@@H](NC(=O)N1C(=O)C(CC)(CC)[C@@H]1Oc1ccc(C(=O)N2CCN(C)CC2)cc1)c1ccc2c(c1)OCO2 |  |  | 18.4 µM (active) | 20.6 µM (active)
c1ccc2c(-c3cnn4cc(-c5ccc(OCCN6CCOCC6)cc5)cnc34)ccnc2c1 |  |  | 1.02 µM (active) | 1.44 µM (active)
CC[C@@H](Nc1c(Nc2cccc(C(=O)N(C)C)c2O)c(=O)c1=O)c1ccc(C)o1 |  |  | inactive | inactive
COc1c(C)c(C(=O)c2ccc(N)c(C(=O)O)c2)n2ccccc12 |  |  | inactive | inactive
NC[C@@H]1O[C@@H](O[C@@H]2[C@@H](O[C@@H]3O[C@H](CO)[C@@H](O)[C@H]3O)[C@H](O)[C@@H](N)C[C@H]2N)[C@@H](N)[C@H](O)[C@H]1O | 88.1% [at 9.25 µM] | 93.2% [at 9.25 µM] |  | 
O=C(Nc1nc2cc(C(F)(F)F)cc(NC3CC3)n2n1)c1cccnc1 |  |  | 3.66 µM (active) | 2.59 µM (active)
COC(=O)CCC(=O)OC[C@]1(C)CCC[C@@]2(C)C3CC[C@]4(C)C=CC3(CCC12)C4 (some centres not stated) |  |  | inactive | inactive
C=CC(C)(O)CC[C@@H]1[C@@]2(C)CCCC(C)(C)C2CC[C@@]1(C)O (some centres not stated) |  |  | 25.9 µM (active) | 20.6 µM (active)
CC1(C)CCC2(C(=O)OC3OC(COC4OC(CO)C(O)C(O)C4O)C(O)C(O)C3O)CCC3(C)C(=CCC4C5(C)CCC(O)C(C)(C(=O)O)C5CCC43C)C2C1O (configuration not stated) | 83.4% [at 9.25 µM] | 102% [at 9.25 µM] |  | 
COC(=O)c1ccnc(-c2cc(C(=O)Nc3ccc(C4(N)CC4)cc3)ccn2)c1 |  |  | inactive | inactive
Oc1cc(CNC(=S)/C=C/c2cc(O)c(O)c(Br)c2)cc(O)c1O |  |  | 1.84 µM (active) | 1.84 µM (active)
CC1CC[C@]2(C(=O)O)CC[C@]3(C(=O)O)C(=CCC4[C@@]5(C)CC[C@H](OC6OC(C)C(O)C(OC7OC(CO)C(O)C(O)C7O)C6O)C(C)(C)C5CC[C@]43C)C2C1C (some centres not stated) |  |  | inactive | inactive
COc1cc(CCO)ccc1O[C@@H]1O[C@H](CO)[C@@H](O)[C@H](O)[C@H]1O |  |  | inactive | inactive
OC[C@H]1O[C@@H](OCCc2ccccc2)[C@H](O)[C@@H](O)[C@@H]1O |  |  | inactive | inactive
CC1(CO)CC[C@]2(C(=O)O[C@@H]3O[C@H](CO)[C@@H](O)[C@H](O)[C@H]3O)CC[C@]3(C)C(=CCC4[C@@]5(C)CC[C@H](O[C@@H]6O[C@H](C(=O)O)[C@@H](O)[C@H](O)[C@H]6O)C(C)(C)C5CC[C@]43C)C2C1 (some centres not stated) | 87.4% [at 9.25 µM] | 104% [at 9.25 µM] |  | 
O=C(O)Cc1cn([C@@H]2O[C@H](CO)[C@@H](O)[C@H](O)[C@H]2O[C@@H]2O[C@H](CO)[C@@H](O)[C@H](O)[C@H]2O)c2ccccc12 |  |  | inactive | inactive
COc1ccc2[nH]c3c(c2c1)CCN[C@]31CS[C@@H]2c3c(OC(C)=O)c(C)c4c(c3[C@H](COC1=O)N1[C@@H]2[C@H]2c3c(cc(C)c(OC)c3O)C[C@@H]([C@@H]1O)N2C)OCO4 |  |  | 0.0015 µM (active) | 0.0011 µM (active)
C=C(C)C(=O)O[C@H]1[C@H]2C(=C)C(=O)O[C@@H]2C[C@@H](C)/C=C\C(=O)[C@](C)(O)[C@@H]1OC(C)=O |  |  | inactive | inactive
CCOC(=O)OCC/C(SC(=O)OCC)=C(\C)N(C=O)Cc1cnc(C)nc1N |  |  | inactive | inactive
OC[C@H]1O[C@@H](Oc2cc(O)c3c(c2)O[C@@H](c2ccc(O)cc2)[C@H](O)C3)[C@H](O)[C@@H](O)[C@@H]1O |  |  | inactive | inactive
COc1cc(-c2cccc(O)c2)cc2c1OCO2 |  |  | inactive | inactive
CCCc1cc(C)[nH]c(=O)c1CNC(=O)c1cc(-c2ccnc(N3CCN(C)CC3)c2)cc2c1cnn2C(C)C |  |  | 14.8 µM (active) | 11.8 µM (active)
C[C@H](/C=C/[C@@]1(O)[C@H](C)CC(=O)CC1(C)C)O[C@@H]1O[C@H](CO[C@@H]2OC[C@@H](O)[C@H](O)[C@H]2O)[C@@H](O)[C@H](O)[C@H]1O |  |  | inactive | inactive

SMILES | viability (% of control) [1] | viability, % of control [2] | Potency [1] | Potency [2]
O=C(O)CCc1cc2ccoc2cc1O[C@@H]1O[C@H](CO[C@@H]2OC[C@](O)(CO)[C@H]2O)[C@@H](O)[C@H](O)[C@H]1O |  |  | inactive | inactive
C=C(C)[C@@H]1CC[C@]2(C)CC[C@]3(C)C(CCC4[C@@]5(C)CC[C@H](O)C(C)(C)C5CC[C@]43C)C12 (some centres not stated) |  |  | inactive | inactive
C[C@@H]1O[C@@H](O[C@H]2[C@H](O[C@H]3[C@H](O[C@H]4CC[C@@]5(CO)C(CC[C@]6(C)C5CC=C5C7CC(C)(C)C[C@@H](O)[C@]7(C)CC[C@]56C)C4(C)C)O[C@H](C(=O)O)[C@@H](O)[C@@H]3O)OC[C@@H](O)[C@@H]2O)[C@H](O)[C@H](O)[C@H]1O (some centres not stated) | 63.5% [at 9.25 µM] | 70% [at 9.25 µM] |  | 
OCC1OC(Oc2cc(O)c3c(c2)OC(c2ccc(O)cc2)C(O)C3)C(O)C1O (configuration not stated) |  |  | inactive | inactive
Cc1ccc(-c2c(-c3nn(C)c4ncnc(N5CCC(N6CCCCC6)C5)c34)cnn2C)cc1 (configuration not stated) |  |  | 16.4 µM (active) | inactive
C=CC(C)(CC/C=C(\C)C(=O)OC)OC1OC(COC(=O)CC(C)(O)CC(=O)O)C(O)C(O)C1O (configuration not stated) |  |  | inactive | inactive
CN(C)c1ccc(Nc2c3ccc(NC(=O)CCN4CCCC4)cc3nc3cc(NC(=O)CCN4CCCC4)ccc23)cc1 |  |  | 5.17 µM (active) | 4.11 µM (active)
CC1COC2(OC3CC4C5CC(O[C@@H]6O[C@H](C)[C@@H](O[C@@H]7O[C@@H](C)[C@H](O)[C@@H](O)[C@H]7O)[C@H](O)[C@H]6O)C6CC(O)CCC6(C)C5CCC4(C)C3C2C)C(O)C1 (some centres not stated) |  |  | inactive | inactive
C=C1C(=O)OC[C@H]2C(C(=O)O)=CC3CC(C)(C)C[C@@]132 (some centres not stated) |  |  | inactive | 14.6 µM (active)
C/C=C(/COC(=O)/C(C)=C/C)C(=O)OC(CC)c1ccc(OC)c(OC)c1 (configuration not stated) |  |  | inactive | inactive
C[C@@H]1O[C@@H](O[C@H]2[C@H](O[C@H]3[C@H](O[C@H]4CC[C@@]5(C)C(CC[C@]6(C)C5CC=C5[C@@H]7CC(C)(C)C[C@@H](O)[C@]7(C)CC[C@]56C)[C@@]4(C)CO)O[C@H](C(=O)O)[C@@H](O)[C@@H]3O)O[C@H](CO)[C@H](O)[C@@H]2O)[C@H](O)[C@H](O)[C@H]1O (some centres not stated) | 74.1% [at 9.25 µM] | 80.3% [at 9.25 µM] |  | 
COC1CC(OC2CCC3(C)C(=CCC4C3C(OC(C)=O)C(OC(=O)/C=C/c3ccccc3)C3(C)C(C(C)O)CCC43O)C2)OC(C)C1OC1CC(OC)C(OC2OC(C)C(OC3OC(CO)C(O)C(O)C3O)C(OC)C2O)C(C)O1 (configuration not stated) | 69.8% [at 9.25 µM] | 71.5% [at 9.25 µM] |  | 
CC(C)CC(=O)c1c(O)cc2c(c1O)C(CC(C)C)C1=C(O2)C(C)(C)C(=O)C(C)(C)C1=O (configuration not stated) |  |  | 8.93 µM (active) | 8.93 µM (active)
N#Cc1cc(-c2n[nH]c(-c3ccncc3)n2)ccn1 |  |  | inactive | inactive
C[C@@H]1C(=O)O[C@H](C)[C@H]1C[C@@H](O)[C@](C)(O)[C@H]1CC[C@@]2(O)C3=CC(=O)[C@@H]4C[C@@H](O)[C@@H](O)C[C@]4(C)C3CC[C@]12C (some centres not stated) |  |  | inactive | inactive
C=CC(C)(CCC=C(C)C)O[C@@H]1O[C@H](CO)[C@@H](O)[C@H](O)[C@H]1O (some centres not stated) |  |  | inactive | inactive
CC(=O)O[C@H]1C[C@@H](O)C(C)(C)C2C[C@@H](OC(C)=O)[C@]3(C)C(CC[C@@]4(C)[C@H](c5ccoc5)OC(=O)[C@H]5O[C@]543)[C@]21C (some centres not stated) |  |  | inactive | inactive
Cc1cc(-c2ncc(-c3cccnc3)cc2/C=C/c2ccccc2)cnc1-c1cccnc1 |  |  | inactive | inactive
Cc1ccc(S(=O)(=O)c2ccc([N+](=O)[O-])o2)cc1 |  |  | 0.461 µM (active) | 0.411 µM (active)
COc1ccc(C(O)C(C)OC2OC(CO)C(O)C(O)C2O)cc1 (configuration not stated) |  |  | inactive | inactive
C=C1C[C@]23C[C@H]1CC[C@H]2[C@@]12C=C[C@H](O)[C@@](C)(C(=O)O1)[C@H]2[C@@H]3C(=O)O |  |  | inactive | inactive
CCOC(=O)COc1ccc2c(c1)C[C@@H](NC[C@H](O)c1cccc(Cl)c1)CC2 |  |  | 18.4 µM (active) | 8.2 µM (active)
COc1cc(C(CO)C(OC2OC(CO)C(O)C(O)C2O)c2ccc(O)c(OC)c2)ccc1O (configuration not stated) |  |  | inactive | inactive
C=C(C)[C@@H]1CC[C@]2(C)CC[C@]3(C)[C@H](CC[C@@H]4[C@@]5(C)CC[C@@H](O)C(C)(C)[C@@H]5CC[C@]43C)[C@@H]12 |  |  | inactive | inactive
COc1c2c(c(C)c3c1C(=O)OC3)O[C@@]1(C)C[C@@H](O)[C@]34O[C@](OC)(CC[C@]3(C)[C@H]1C2)OC4(C)C |  |  | inactive | inactive
